The record followed here is PubChem BioAssay (Tox21).

Where “and” joins values, the source holds several entries; their conditions need not be identical. Equal entries are not always repeated. Records with an inconclusive call do not appear. A structure can be active in one record and inactive in another. Calls of active or inactive are those of the source. Unless noted, the call rests on the fitted dose curve; in most records, active means well fitted curve in the direction sought with a large enough effect in the repeat runs; inconclusive means weak or mixed curves; inactive means no such curve, though single readings can be large; an effect the other way counts as inactive or inconclusive.

Experiment [1] in a line: qHTS assay to identify small molecule agonists of the vitamin D receptor (VDR) signaling pathway - cell viability counter screen (AID 743224). Further: nearly all actives have a fitted effect of over 50% in size. Summed up:
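VDR-bla cells, 4 h after plating, exposed to compounds for 16 h at 37C; viability then read in the same wells as CellTiter-Glo luminescence after 30 min at room temperature, following the bla FRET read.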
Background: In qHTS, concentration-response curves come from the screen itself.

Experiment [2] is described as follows: qHTS assay to identify small molecule antagonists of the vitamin D receptor (VDR) signaling pathway - cell viability counter screen (AID 743225). Further: nearly all actives have a fitted effect of over 50% in size. The method, boiled down:
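Parallel cytotoxicity test: VDR-UAS-bla HEK 293T, 3 nM (final) 1-alpha,25-dihydroxyvitamin D3 with test compound, 16 h, 37C. Endpoint is CellTiter-Glo luminescence in the same wells.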

The nature of experiment [3]: qHTS assay to identify small molecule agonists of the NFkB signaling pathway (AID 1159509; active means well fitted curve in the direction sought with a large enough effect in the signal ratio in the repeat runs, not every such curve was filed as active; the % refers to the signal ratio). The method, boiled down:
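ME-180 NFkB-bla, 2,000 cells/well, overnight plating; cpd pinned in DMSO, 5 h 37 C; B/G FRET substrate 1.5 h RT; ex 405, em 460/530 nm.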

Experiment [4] can be described thus: qHTS assay to identify small molecule agonists of the NFkB signaling pathway - cell viability counter screen (AID 1159515; calls by dose curve; further: nearly all actives have a fitted effect of over 55% in size). Summed up:
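NFkB-bla ME-180 cells, 2,000/well, plated overnight at 37 C; compound added for 5 hr at 37 C. Viability read in the same wells as the bla reporter, by CellTiter-Glo luminescence after 30 min at room temperature.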

A short description of experiment [5]: qHTS assay to identify small molecule agonists of the endoplasmic reticulum stress response signaling pathway (AID 1159516; active means well fitted activation curve with a large enough effect in the signal ratio in the repeat runs, not every such curve was filed as active; the % refers to the signal ratio). The method, boiled down: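 CellSensor ESRE-bla HeLa cells, 1,500 per well, plated overnight, then exposed to compounds for 5 hr at 37 C. Beta-lactamase reporter read with LiveBLAzer B/G FRET substrate after 2 hr at room temperature, 405 nm excitation, 460 and 530 nm emission.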

Experiment [6] in a line: qHTS assay to identify small molecule agonists of the endoplasmic reticulum stress response signaling pathway - cell viability counter screen (AID 1159517; calls by dose curve;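 further: HeLa cells carrying an ER stress response element beta-lactamase reporter; nearly all actives have a fitted effect of over 50% in size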). Summed up: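 CellTiter-Glo was added to wells already read for beta-lactamase FRET, and luminescence was recorded 30 min later. Cells: ESRE-bla HeLa, 1,500 per well, compound exposure 5 hr at 37 C.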
A short description of experiment [7]: qHTS assay to identify small molecule antagonists of the retinoid-related orphan receptor gamma (ROR-gamma) signaling pathway - cell viability counter screen (AID 1159520). Further: nearly all actives have a fitted effect of over 50% in size. The method, boiled down:
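Tet-on ROR gamma CHO cells (1,000/well) were plated 4 hr, given compounds in DMSO for 2 hr at 37 C, then induced with 1 uM final doxycycline for 16 hr. Viability was read as ATP by CellTiter-Glo luminescence after 30 min.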

Experiment [8] deals with Nuclear receptor ROR-gamma (Homo sapiens) (UniProt P51449). As to the kind of experiment: qHTS assay to identify small molecule antagonists of the retinoid-related orphan receptor gamma (ROR-gamma) signaling pathway (AID 1159521). Summed up: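 Decreased RORE-driven luciferase luminescence indicates antagonism. Tet-on RORγ CHO cells received compound, then 1 uM final doxycycline 2 h later; signal read after 16 h incubation.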

Experiment [9] in a line: qHTS assay to identify small molecule agonists of the AP-1 signaling pathway - cell viability counter screen (AID 1159525; calls by dose curve; further: nearly all actives have a fitted effect of over 55% in size). Summed up:
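ME-180 AP-1-bla, 2500 cells/well, Opti-MEM + 0.5% dialyzed FBS; overnight 37 °C; cpd 15-pt titration, 5 h 37 °C; CellTiter-Glo 30 min RT; luminescence read; normalised to TOAB and DMSO controls.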

A short description of experiment [10]: qHTS assay to identify small molecule agonists of the AP-1 signaling pathway (AID 1159526; calls by dose curve).
In experiment [11] the target is Retinoic acid receptor RXR-alpha (Homo sapiens) (UniProt P19793). As to the kind of experiment: qHTS assay to identify small molecule agonists of the RXR signaling pathway (AID 1159527; calls by dose curve; further: nearly all actives have a fitted effect of over 35% in size; further: potency means the concentration at half of the fitted maximal effect). Summed up:
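16 hr incubation of compound-treated RXR-alpha-UAS-bla HEK 293T cells (2% charcoal-stripped FBS, 37 C) preceded a 2 hr room-temperature LiveBLAzer FRET substrate step and blue/green fluorescence measurement.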

Experiment [12] is described as follows: qHTS assay to identify small molecule agonists of the RXR signaling pathway - cell viability counter screen (AID 1159529). Summed up:
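In this parallel viability measure, GeneBLAzer RXR-alpha HEK 293T cells (2% charcoal-stripped FBS) were given a 5 hr preincubation, treated with compounds 16 hr at 37 C, and read by CellTiter-Glo luminescence.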

Experiment [13] in a line: qHTS assay to identify small molecule antagonists of the retinoid acid receptor (RAR) signaling pathway - cell viability counter screen (AID 1159551). Further: nearly all actives have a fitted effect of over 35% in size. The method, boiled down: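 C3RL4 RARE-luciferase cells, 1,000/well, incubated overnight, then dosed with compound plus 1 uM retinol (final). After 6 hr at 37 C, viability read by CellTiter-Glo ATP luminescence following 30 min at room temperature.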

Experiment [14] in a line: qHTS assay to identify small molecule antagonists of the retinoic acid receptor (RAR) signaling pathway (AID 1159552; further: nearly all actives have a fitted effect of over 50% in size). The method, boiled down:
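C3RL4 RARE-luc cells, overnight plating; retinol 1 uM final added right after compound; 6 hr 37 C; luciferase read at 30 min RT.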

Experiment [15] in a line: qHTS assay to identify small molecule agonists of the retinoic acid receptor (RAR) signaling pathway (AID 1159553). The settings on record: C3RL4 RARE luciferase reporter, agonist, 6 h; activation: at 73.3 µM (top of the series) unless noted. The method, boiled down: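 C3RL4 RARE-luciferase cells were seeded at 1,000/well and grown overnight at 37 C, then exposed to compounds for 6 hr at 37 C, 5% CO2. Luciferase reagent was added and luminescence was read after 30 min at room temperature.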

Experiment [16] in a line: qHTS assay to identify small molecule antagonists of the estrogen related receptor (ERR) signaling pathway from Tox21 library - cell viability counter screen (AID 1224834). Further: nearly all actives have a fitted effect of over 30% in size. Further: potency means the concentration at half of the fitted maximal effect. Summed up: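 ERR reporter cells, 2,000 per well, rested 6 h, then exposed to compound in DMSO for 17.5 hours at 37 C. Viability read as fluorescence after 30 min with CellTiter-Fluor.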
Experiment [17] can be described thus: qHTS assay to identify small molecule agonists of the constitutive androstane receptor (CAR) signaling pathway - cell viability counter screen (AID 1224836). Further: nearly all actives have a fitted effect of over 45% in size. Summed up: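 Using CellTiter-Fluor, viability of HepG2 cells harbouring hCAR and CYP2B6-2.2kb was measured following 23 h incubation with a 15-concentration compound series plus PK11195 (0.75 uM final).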

For experiment [18], the target named is Luciferin 4-monooxygenase (Photinus pyralis) (UniProt P08659). As to the kind of experiment: qHTS assay to identify small molecule inhibitors of firefly luciferase (AID 1224835). Further: nearly all actives have a fitted effect of over 25% in size. Further: potency means the concentration at half of the fitted maximal effect. Summed up:
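Quantitative HTS format; KM concentrations of both substrates. Purified P. pyralis FLuc activity quantified from luminescence images.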

Chain of Luciferin 4-monooxygenase (Photinus pyralis) (P08659 whole entry, looked up): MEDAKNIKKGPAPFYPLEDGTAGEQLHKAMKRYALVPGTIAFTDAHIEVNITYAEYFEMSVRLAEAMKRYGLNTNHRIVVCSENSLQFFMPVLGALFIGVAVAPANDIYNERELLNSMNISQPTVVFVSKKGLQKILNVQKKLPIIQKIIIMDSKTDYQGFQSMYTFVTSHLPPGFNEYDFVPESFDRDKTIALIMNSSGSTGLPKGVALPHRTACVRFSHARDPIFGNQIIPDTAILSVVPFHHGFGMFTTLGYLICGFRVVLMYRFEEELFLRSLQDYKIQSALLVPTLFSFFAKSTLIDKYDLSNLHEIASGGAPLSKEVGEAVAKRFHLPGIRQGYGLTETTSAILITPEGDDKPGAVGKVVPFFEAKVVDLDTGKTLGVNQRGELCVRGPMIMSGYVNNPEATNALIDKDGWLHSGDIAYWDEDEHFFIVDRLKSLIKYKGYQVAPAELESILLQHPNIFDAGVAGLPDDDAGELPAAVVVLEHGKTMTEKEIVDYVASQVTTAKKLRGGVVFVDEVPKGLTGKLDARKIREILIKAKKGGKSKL
Chain of Retinoic acid receptor RXR-alpha (Homo sapiens) (P19793 whole entry, looked up): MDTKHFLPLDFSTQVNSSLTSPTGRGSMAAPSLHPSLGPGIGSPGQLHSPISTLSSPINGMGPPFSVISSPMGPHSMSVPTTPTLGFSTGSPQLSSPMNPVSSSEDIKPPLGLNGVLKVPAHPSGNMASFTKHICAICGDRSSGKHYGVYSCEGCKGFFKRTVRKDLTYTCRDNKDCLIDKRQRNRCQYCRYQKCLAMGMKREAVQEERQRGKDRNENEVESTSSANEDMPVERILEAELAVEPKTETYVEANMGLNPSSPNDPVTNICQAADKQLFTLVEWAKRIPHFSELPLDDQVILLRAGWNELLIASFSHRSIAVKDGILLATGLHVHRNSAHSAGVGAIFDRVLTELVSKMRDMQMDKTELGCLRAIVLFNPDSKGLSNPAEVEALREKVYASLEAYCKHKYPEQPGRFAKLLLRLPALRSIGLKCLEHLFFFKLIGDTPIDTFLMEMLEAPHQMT

On to `CNC(=O)Oc1ccccc1OC(C)C`, for which the call in experiment [1], in experiment [2], in experiment [3], in [4], in experiment [5] and in [6] was inactive. Besides, in [13], the result was inactive. The Potency entry in experiment [7], in experiment [8], in experiment [9], in experiment [10], in experiment [11] and in [12] was “inactive” throughout. In addition, the Potency result in [14], in experiment [15], in experiment [16] and in experiment [17] was “inactive” throughout.
Regarding `CCOP(OCC)OCC`, the compound was classed as inactive in [1], in experiment [2], in experiment [3], in experiment [4], in experiment [5] and in experiment [6]. Besides, the compound was classed as inactive in experiment [13]. In addition, the Potency result in experiment [7], in experiment [9], in experiment [10], in experiment [12], in experiment [14] and in [15] was “inactive” throughout. Also, in experiment [16], the Potency entry is “inactive”. In experiment [11], the Potency was 22.3 µM (active) and inactive.
Consider `COC(=O)NC(=S)Nc1ccccc1NC(=S)NC(=O)OC`, for which the outcome in experiment [1], in experiment [2], in experiment [3], in experiment [4], in experiment [5] and in [6] was inactive. The outcome in [13] was inactive. Further, the Potency entry in experiment [7], in [8], in experiment [10], in experiment [11], in experiment [12] and in [16] was “inactive” each time. In addition, in experiment [18], the Potency result is “inactive”.
`[O-][Cl+2]([O-])O`: the result in experiment [1], in experiment [3], in [4], in experiment [5], in experiment [6] and in experiment [13] was inactive. Also, the Potency entry in experiment [7], in [9], in experiment [10], in experiment [11], in experiment [12] and in experiment [14] was “inactive” each time. The Potency result in experiment [15], in experiment [16] and in experiment [18] was “inactive” in each case.
On to `Cc1ccc(N)cc1Cl`, for which the result in experiment [1], in experiment [3], in experiment [4], in experiment [5], in experiment [6] and in experiment [13] was inactive. The Potency result in experiment [7], in [8], in [9], in experiment [10], in [11] and in experiment [12] was “inactive” throughout. Also, the Potency entry in experiment [14], in experiment [15] and in [16] was “inactive” in each case. For the same compound, the Potency entry in [18] was “inactive and 56.4 µM (active)”.
As for `O=NN1CCCC1`, the compound was classed as inactive in [1], in [2], in experiment [3], in [4], in experiment [5] and in experiment [6]. In addition, the call in experiment [13] was inactive. The Potency entry in [7], in experiment [9], in [10], in [11], in [12] and in [14] was “inactive” throughout. Further, the Potency entry in experiment [15] is “inactive”. For the same compound, the Potency in [16] was 45.3 µM (active) and inactive.
For `c1cc2c3c(cccc3c1)CC2`, the outcome in [1], in experiment [3], in [4], in experiment [5], in experiment [6] and in experiment [13] was inactive. Further, the Potency result in experiment [7], in experiment [8], in experiment [9], in [10], in experiment [11] and in experiment [12] was “inactive” each time. In addition, the Potency result in experiment [14], in experiment [15], in experiment [16] and in experiment [17] was “inactive” in each case.
As to `CC(=O)C=C(C)C`, the result in [1], in [3], in experiment [4], in [5], in experiment [6] and in experiment [13] was inactive. The Potency result in experiment [7], in experiment [8], in [10], in [11], in experiment [12] and in experiment [15] was “inactive” throughout. In addition, the Potency result in [16], in experiment [18] and in experiment [17] was “inactive” in each case.
Regarding `Nc1c(Cl)c(Cl)nc(C(=O)O)c1Cl`, the compound was classed as inactive in [1], in experiment [2], in experiment [3], in experiment [4], in experiment [5] and in [6]. Besides, the call in [13] was inactive. Further, the Potency result in experiment [7], in experiment [8], in experiment [9], in [10], in experiment [12] and in [16] was “inactive” throughout. In [17], the Potency result is “inactive”.
